# Compounds with a hit are over-represented: about 11% of the library has one in this group of screens.
# NS1 function inh – qHTS Assay for Inhibitors of Influenza NS1 Protein Function | Potency, µM (highest dose often 46.1 µM), for the others: top-dose activity, positive = more growth | AID 2326, 2010 | 270,000 tested, 0.4% active; calls by dose curve; further: actives are rising curves; nearly all actives have a fitted effect of over 50% in size
#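 In this qHTS, NS1 from influenza A is expressed in budding yeast, where it slows growth. Cells are switched from glucose to 2% galactose medium (pH 6.0, -URA), treated with compound, and growth recovery is read at OD600.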
# AMA1-RON2 inh – qHTS for Inhibitors of AMA1-RON; Towards Development of Antimalarial Drug Lead: Primary Screen. Plasmodium falciparum AMA1 (3D7) - RON2 peptide interaction. AlphaScreen AMA1-biotinylated RON2 peptide binding. AID 720542, 2013. 360,000 tested, 0.2% active. Potency, µM (top dose mostly 58.2 µM), for inactives: top-dose activity change, negative = inhibition, actives largely listed as inhibitors;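 further: 0% = vehicle wells and -100% = peptide control; nearly all actives have a fitted effect of over 45% in size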
#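 AMA1 (3D7) with his tag at 25 nM final met compounds first, then biotinylated RON2 peptide at 25 nM; detection used donor plus acceptor beads, 10 µg/mL apiece, read by AlphaScreen after 30 min at room temperature.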
# Sm TGR block – qHTS Assay for the Inhibitors of Schistosoma Mansoni Peroxiredoxins; Schistosoma mansoni thioredoxin glutathione reductase (TGR), Q962Y6; purified TGR, DTNB reduction, TNB absorbance 405 nm; Potency, µM (series often up to 114 µM), for inactives: top-dose activity change, negative = inhibition, actives largely listed as inhibitors; 360,000 tested, 3% active; AID 485364, 2010; further: on the % scale 0 is the no-effect control and ±100 the full control effect; nearly all actives have a fitted effect of over 60% in size
#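 TGR 20 nM + NADPH 100 uM (dispensed conc.), cpd preinc 15 min RT; start with NADPH (500 uM addition) then DTNB (15 mM addition). Kinetic TNB absorbance, 405 nm filter. Four-parameter Hill fit across titration.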
# Pf growth 48h – Primary qHTS for delayed death inhibitors of the malarial parasite plastid, 48 hour incubation; P. falciparum luciferase growth in erythrocytes, 48 h; Potency, µM (top dose mostly 28.7 µM), for the others: at the top dose activity change, negative = inhibition, usual class: inhibitors; 310,000 tested, 5.9% active; further: on the % scale 0 is the no-effect control and ±100 the full control effect
#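 Erythrocytes infected with P. falciparum carrying an integrated firefly luciferase reporter (2% hematocrit, 0.1% parasitemia final) were exposed to compounds in RPMI 1640 with 0.5% Albumax at 37 C, 5% CO2. Growth inhibition was scored as reduced luminescence.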
# Pf growth 96h – Primary qHTS for delayed death inhibitors of the malarial parasite plastid, 96 hour incubation; P. falciparum luciferase reporter growth, 96 h; 320,000 tested, 6.9% active; Potency, µM (doses to about 28.7 µM), inactives show at the top dose activity change, negative = inhibition, actives largely listed as inhibitors; further: on the % scale 0 is the no-effect control and ±100 the full control effect
#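 Compounds incubated with erythrocytes infected by luciferase-expressing P. falciparum (2% hematocrit, 0.05% parasitemia final) for 96 hours, 37 C in 5% CO2. Growth inhibition scored as decreased luciferase luminescence.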
# * = called active by the depositor; i = inactive; ? = inconclusive; / = not tested or not shown; [ ] = dose if it differs, or a comment. Unless noted, the call rests on the fitted dose curve; in most records, active means well fitted curve in the direction sought with a large enough effect; inconclusive means small, poorly fitted or top-dose-only effect, or another doubt; inactive means no such curve, though single readings can be large; an effect the other way counts as inactive or inconclusive. Potency means the concentration at half of the fitted maximal effect.
SMILES,NS1 function inh,AMA1-RON2 inh,Sm TGR block,Pf growth 48h,Pf growth 96h
NC(=S)N/N=C/c1ccccc1O,-7.5%,47.7%,15.3%,0.329µM*,1.04µM*
COCCCNC(=O)CSC1=Nc2ccccc2C2=NC(c3ccccc3)C(=O)N12 (stereo unspecified),/,-11.6%,3.3%,-0.8%,?
CC(C)(C)c1cc(CCC(=O)NCCc2ccccn2)cc(C(C)(C)C)c1O,-2.6%,10.2%,-20.4%,?,11.7µM*
COc1cccc(NC(=S)N2CCC(c3ccc(C)cc3)C2)c1 (stereo unspecified),0.4%,3.7%,4.7%,18.2%,11.7%
C[C@H]1CN([C@@H](C)CO)C(=O)c2c(c3ccccc3n2C)-c2ccccc2CO[C@H]1CN(C)C(=O)[C@@H]1CCCN1C,/,5.8%,/,/,/
CN(C)CCCN(C(=O)C1=COCCO1)c1nc2ccc(Br)cc2s1,-2.4%,-5.9%,-34.0%,?,?
CCCC(=O)NC(=S)Nc1cccc(Cl)c1N1CCCCC1,-9.4%,24.2%,-15.8%,7.38µM*,8.28µM*
COc1ccc(S(=O)(=O)N2CCCCC2)cc1NC(=O)CCCOc1ccccc1,/,19.6%,9.8%,?,-18.0%
Cc1ccc(SC[C@H](CC(C)C)N2CCN(CCc3ccccc3)CCC2=O)cc1,-37.1%,-20.8%,-28.3%,?,?
Cc1ccc(Cl)c2c1NC(=O)C2(O)CC(=O)c1ccccc1O (stereo unspecified),0.7%,0.0%,-3.6%,-28.2%,9.28µM*
CSc1ccccc1NC(=O)COC(=O)/C=C/c1ccco1,/,-1.7%,/,/,/
COc1ccc(NC(=O)NC2CCCCCCC2)cc1OC,-4.8%,-0.9%,-0.1%,34.0%,?
CC(=O)Nc1ccc(C(=O)CSc2nnc(-c3ccc(O)cc3)n2CC2CCCO2)cc1 (stereo unspecified),-10.8%,6.6%,-21.8%,/,-5.8%
Cc1cccc(C(=O)N2CCC(C)(C(=O)NS(=O)(=O)C3CC3)C2)c1C (stereo unspecified),/,-4.1%,/,/,/
Cc1ccc(C(=O)NCCNC(=O)c2ccc(F)cc2)cn1,13.8%,-1.0%,-1.3%,20.4%,-5.9%
O=S(=O)(c1cccs1)N1CCC(CO)(Cc2ccc(Cl)cc2)CC1,-3.4%,4.0%,8.4%,25.2%,0.738µM*
C=CCNc1nc(NCC)nc(N2CCOCC2)n1,-1.4%,0.9%,0.8%,6.8%,?
O=C(COC(=O)c1cnccn1)c1ccc(Cl)c([N+](=O)[O-])c1,4.5%,5.5%,39.8µM*,2.5%,28.3%
CCC1C(=O)NCCN1Cc1nc(-c2ccc(C)s2)oc1C (stereo unspecified),3.2%,16.1%,39.8µM*,10.9%,?
C/C(=N/O)c1ccc2c(c1)OCCOCCOc1cc(/C(C)=N/O)ccc1OCCOCCO2,-3.7%,11.5%,-7.4%,?,13.1µM*
CCN(CC)c1ccc(NC(=O)/C=C\c2ccccc2Cl)cc1,7.6%,-15.0%,-24.0%,?,1.04µM*
COc1nc(NC2CCCCC2)nc(NC(C)(C)C)n1,/,-16.5%,/,/,/
Cc1cc(C)c2nc(NNC(=O)c3ccc(S(=O)(=O)N4CC(C)CC(C)C4)cc3)sc2c1 (stereo unspecified),-10.4%,53.3%,-0.5%,2.62µM*,1.85µM*
C=CC[n+]1c(-c2ccccc2)csc1NC(C)(C)C,/,-1.0%,-6.4%,10.4µM*,14.7µM*
CC(C)CC(=O)O/N=C1\C(=O)N(Cc2ccc(Cl)cc2)c2ccc([N+](=O)[O-])cc21,-7.0%,/,8.3%,?,5.22µM*
SMILES,NS1 function inh,AMA1-RON2 inh,Sm TGR block,Pf growth 48h,Pf growth 96h
COc1ccc(Br)cc1-c1nc2c(c(=O)[nH]c(=O)n2Cc2ccccc2)n1C,11.7%,-2.5%,-9.1%,-0.6%,1.6%
CC(=O)C1=C(O)C(=O)N(c2cc(C(C)(C)C)on2)C1c1ccc(Br)cc1 (stereo unspecified),15.0%,10.9%,-8.7%,10.4µM*,/
NC1=NC(=O)C(c2ccccc2)C(=O)N1 (stereo unspecified),/,-6.6%,/,/,/
Cc1ccc(N2C(=O)CC(c3ccsc3)C3=C2CC(C)(C)CC3=O)cc1 (stereo unspecified),-1.3%,-3.3%,0.0%,?,?
CCCc1[nH]c(=O)c(C#N)c2c1COC(C)(C)C2,1.3%,-0.1%,2.4%,/,1.65µM*
CC1(CCBr)C(=O)N(c2ccccc2)c2ccccc21 (stereo unspecified),16.6%,-9.6%,-27.5%,-12.7%,13.1µM*
CCOC(=O)C1=C(c2ccccc2)O/C(=C(\C(=O)OC)C(F)(F)F)S1,4.2%,2.9%,-2.4%,/,9.28µM*
COc1cccc(/C=C(\C#N)c2nc3ccccc3[nH]2)c1OCC(=O)O,14.3%,14.5%,3.1%,0.0%,?
C=C(C)COc1ccc(-c2nc(N)ncc2-c2ccc(Br)cc2)c(O)c1,10.8%,-1.5%,?,8.28µM*,?
CCN(CC)S(=O)(=O)c1ccc(S(=O)(=O)NCc2cccs2)cc1,1.8%,-17.4%,-3.6%,22.0%,8.28µM*
CCOC(=O)CSC1=Nc2ccccc2C2=NC(CC(=O)NCc3cccs3)C(=O)N12 (stereo unspecified),?,2.4%,-1.0%,10.4µM*,?
CC(=O)C1=C(O)C(=O)N(c2cc(C(C)(C)C)on2)C1c1ccc(C(C)C)cc1 (stereo unspecified),?,10.2%,14.4%,-16.2%,13.1µM*
Cc1ccc(NC(=O)CN(C)CC(=O)N(CC(C)C)c2c(N)n(CC(C)C)c(=O)[nH]c2=O)c(C)c1,/,37.5%,-14.0%,?,-1.7%
CN(C)CCNC(=O)CNC(=S)N(CCCN1CCOCC1)Cc1cccs1,/,-5.2%,-2.8%,i,-18.3%
COc1ccc(S(=O)(=O)N2CCCCC2)cc1NC(=O)CCCOc1ccc(C)cc1,/,-9.2%,-0.9%,10.4µM*,?
CC(C)(C)c1ccc(C(=O)CCCSC2=C(C#N)C(c3ccco3)C3=C(CCCC3=O)N2)cc1 (stereo unspecified),?,-5.1%,39.8µM*,6.57µM*,19.5%
COc1ccc(S(N)(=O)=O)cc1C(=O)OCCCC(=O)c1ccccc1,/,-2.0%,-18.0%,?,14.7µM*
CCCC(=O)c1cc(F)c(N2CCOCC2)cc1C,-10.1%,4.4%,4.9%,18.0%,1.31µM*
Cc1ccc(-n2ncc3c2CCCC3NC(=O)CCc2cnccn2)cc1C (stereo unspecified),3.3%,9.7%,-21.0%,6.7%,64.5%
COc1ccc(NC(=O)C2C3CCC4C(CCC32)C4(Cl)Cl)cc1 (stereo unspecified),7.2%,2.0%,-9.6%,3.5%,5.22µM*
O=C(COC(=O)c1ccccc1Nc1ccccc1)NCc1ccccc1Cl,-8.3%,12.4%,0.6%,-13.5%,13.1µM*
CCc1cccc(C)c1NC(=O)CCS(=O)(=O)c1ccc2c(c1)oc(=O)n2C,/,/,25.1µM*,/,/
Cc1cccc(NC(=O)C[n+]2cccc(C)c2)c1,4.1%,8.8%,-11.5%,?,0.657µM*
